Experimental data reported in ChEMBL document CHEMBL4513216, “Probing the Open Global Health Chemical Diversity Library for Multistage-Active Starting Points for Next-Generation Antimalarials” (ACS Infect Dis, 2020).
Among all 69,000 compounds or so, about 8,600 (12%) showed an effect of 50% or more. Only a selection was taken, and strong results are over-represented in it overall.

The molecules below were run on Plasmodium berghei (assay: Screen against P. berghei liver stage (PbLuc), transformed with Luciferase, at 10uM). Conditions: tested at 10 uM.
Assay type: functional, HepG2

| SMILES | INHIBITION [%] |
| --- | --- |
| CC(C)(C)n1cc(C2=CCN(CCc3ccccc3)CC2)cn1 | 50.2 |
| COc1ccc(C2=CCN(C(=O)CN(C)Cc3ccoc3)CC2)cc1 | 53.5 |
| CCc1noc(CN2CCN(C(=O)N(C)C)CC2)n1 | -27.3 |
| c1cnc(N2CCO[C@H]3[C@H](OCC4CC4)CC[C@@H]32)nc1 | 21.6 |
| O=C(c1cc(C2CCCN(Cc3ccccn3)C2)no1)N1CCCC1 (stereo not given) | 7.52 |
| Cc1cc(CNc2cc(-c3ccoc3C)nn2CCO)c(C)o1 | 43.7 |
| c1csc(CN2CCc3c(CNc4nncs4)cncc3C2)c1 | 42.7 |
| COc1ccc(F)c(-c2ccnc(N)c2)c1 | 1.95 |
| CC1CN(C)CCN1C(=O)c1ccn(-c2cccc(Cl)c2)n1 (stereo not given) | 10 |
| Clc1ccc(C2NCCc3cc4c(cc32)OCCO4)cc1 (stereo not given) | 45.6 |
| CSc1ccccc1NC(=O)C1CN(C(=O)c2ccc3c(c2)OCO3)C1 | 12.7 |
| Cc1nc(CN2CCN(C(=O)CCc3cccnc3)CC2)no1 | 65.2 |
| CN(Cc1n[nH]c2c1CCC2)C(=O)CCc1cc2n(n1)CCNC2 | 46.3 |
| Cc1cc(S(C)(=O)=O)c(C)c(S(=O)(=O)N2CCN(C)CC2)c1 | 31.9 |
| COC(=O)CNC(=O)c1cn(-c2ccccn2)c(=O)c2ccccc12 | -21.4 |
| CNCCCNC1CCN(c2ccc(-n3ccnc3)cc2)CC1 | -7.2 |
| Cc1ccc2c(c1)C(N(C)C)CC21CCN(CCO)CC1 (stereo not given) | -57.1 |
| CC(=O)N(Cc1ncc(C(C)C)o1)C1CCN(CC2CCC2)C1 (stereo not given) | 32.65 |
| Cc1nnc(CNC(C)c2cc(C)c(F)c(C)c2)s1 (stereo not given) | 36.2 |
| CCc1ccc(C(=O)N2CCC(c3nncn3CC)CC2)s1 | 9.14 |
| OCC1(O)CCCN(Cc2noc(-c3ccccc3)n2)C1 (stereo not given) | 9.41 |
| Cn1ncc2c(N3CCCC(C)(O)C3)nc(C(C)(C)C)nc21 (stereo not given) | 19.2 |

| SMILES | INHIBITION [%] |
| --- | --- |
| CN(CC(=O)N1CC(C)(C)[C@@](C)(O)C1)Cc1ccncc1 | 59.1 |
| CCOc1ccccc1NC(=O)CN(C)Cc1ccccc1Cl | 32 |
| OC(CN1CCN(Cc2ccc(F)c(F)c2)CC1)C1CC1 (stereo not given) | -48.4 |
| O=C(c1cccs1)N1C[C@H]2CCC[C@@]2(COCC2CCOCC2)C1 | 77.7 |
| CN(C)C(=O)C1CCCN(C(=O)c2ccccc2-n2cc(CN)cn2)C1 (stereo not given) | 50.8 |
| CCc1cnc(CNC(=O)NCCCO)s1 | -25.6 |
| CC(C)CCN1CCC2(CC1)CN(C(=O)c1cnccn1)CCO2 | -12.6 |
| O=C(NCc1nnc2n1CCC2)N(Cc1ccc(F)cc1)C1CC1 | 50.4 |
| CC(C)C(C(=O)N1CCN(Cc2ccccn2)CC1)n1cncn1 (stereo not given) | -24.5 |
| CCN(Cc1nc2c(cnn2C)c(=O)[nH]1)c1ccc(F)cc1 | 29.7 |
| O=C1CNc2ncnc(Nc3cnn(Cc4ccccc4)c3)c2N1 | 34.6 |
| O=c1[nH]c(CN2CCCC(Cn3cncn3)C2)nc2ccccc12 (stereo not given) | 21.01 |
| Cn1cc(C(=O)N[C@@H]2CN(Cc3cccs3)[C@@H]3CCCO[C@@H]32)cn1 | 15.1 |
| COCCN1CCOCC2(CCN(c3cnccn3)CC2)C1 | 29.4 |
| CNC(=O)c1ccc(C(=O)N2CCC(Nc3cccnn3)CC2)cn1 | -0.219 |
| CN1CCCC2(CCN(C(=O)Cn3ncc4ccccc4c3=O)C2)C1=O (stereo not given) | 21.2 |
| O=C1NCCN1CCNc1cc(-c2ccncc2)nc2ccnn12 | -4.91 |
| Cc1cc(C[C@@H]2CCC[C@H]2NCc2cc(F)ccc2F)on1 | -1.85 |
| CN(Cc1cccnc1)C1CC2(CCN(Cc3ccccn3)CC2)C1 | 50.9 |
| CCOc1cccc(C(=O)N2C[C@@H]3CC[C@H]2CN(C(=O)C2CCC2)C3)c1 | 27.6 |
| O=C(c1cnc(-c2cccnc2)nc1)N1CCC(c2ccncc2)CC1 | 21.8 |
| CCc1noc(CN2CCN(C(=O)Cc3ccc(F)cc3)CC2)n1 | 52.4 |

| SMILES | INHIBITION [%] |
| --- | --- |
| NC(=O)CN1CCCC(CCCc2ccccn2)(C(N)=O)C1 (stereo not given) | -0.902 |
| COc1cc(NCc2c(C)noc2C)c(OC)cc1Cl | 28.7 |
| CN1CCCC(NC(=O)c2ccc(C(=O)c3cc[nH]c3)cc2)C1 (stereo not given) | 44.2 |
| CCOC(=O)N1CC(=O)N(Cc2cccc(OC)c2OC)CC(O)C1 (stereo not given) | 0.284 |
| O=C(NC1CCCCC1)N1CCc2onc(COc3cccnc3)c2C1 | 40.4 |
| Cc1ccc(NS(=O)(=O)C=c2[nH]c(=O)n3cccc3c2=O)cc1 | -53.7 |
| CN(CC(=O)N1CCCC1)C(=O)Cc1csc(-c2ncccn2)n1 | 30.057 |
| CCOc1cc(C)nc(N2CCN(C(=O)C(C)NC(C)=O)CC2)n1 (stereo not given) | 60.5 |
| CCN1CCc2[nH]cnc2C12CCN(C(=O)CCCn1cncn1)CC2 | 36.3 |
| Cc1cc(C(=O)N2CCCCC2c2nc3cc(F)ccc3[nH]2)no1 (stereo not given) | 4.97 |
| CC(C)CN1CCCC1c1ccc(C(=O)Nc2cccnc2)s1 (stereo not given) | 89.6 |
| CS(=O)(=O)NCC1CCCCN1C(=O)c1ccc(Br)s1 (stereo not given) | -50.5 |
| CCc1nc(C#N)c(N2CCC(c3nc(-c4ccccc4)no3)CC2)o1 | 34.6 |
| CC(=O)Nc1cccc(CNC(=O)N(C)Cc2ccccc2)c1 | -25 |
| CN(C)C(=O)CCC[S+]([O-])Cc1ccc(F)c(F)c1 (stereo not given) | 31.5 |
| CCS(=O)(=O)N1CCN(C(C)c2ncc(-c3ccccc3)o2)CC1 (stereo not given) | 12.9 |
| O=C(Nc1ccccc1)C1=NOC2(CCCN(C(=O)C3CCCC3)C2)C1 (stereo not given) | -31 |
| Cc1nc(COCc2cnc3n2CCN(C2CCC2)C3C)cs1 (stereo not given) | -12.6 |
| N#CCSCCCN1CCCN(C(=O)c2ccccc2)CC1 | 50.1 |
| Cc1ccc2c(c1)c(Sc1ccccc1)c(CC(=O)O)n2C | 12.8 |
| CO[C@H]1CCN(Cc2ccoc2)C[C@@H]1Cc1ccccc1 | 41.4 |
| Cc1cc(NCc2cccc(C#N)c2)ccc1Br | 44.3 |

| SMILES | INHIBITION [%] |
| --- | --- |
| CCn1ccc(C(=O)Nc2ccc3c(c2)C(C)(C)C(=O)N3C)n1 | 40 |
| COc1cccc(CNc2cnn(CC(F)F)c2)c1 | 8.53 |
| c1ncn(CC2CN(Cc3nc(C4CC4)no3)CCO2)n1 (stereo not given) | -7.31 |
| O=C1NCCN1C(CNS(=O)(=O)C1CC1)Cc1cccc(F)c1 (stereo not given) | 20.1 |
| CNC(=O)c1cccnc1NCc1ccc(Cn2ccnc2)cc1 | 85.7 |
| CCCC1c2ccccc2CCN1CCS(C)(=O)=O (stereo not given) | 22.8 |
| Cc1cc(C(=O)N2CCc3nc(C4CCCCN4)ncc3C2)cs1 (stereo not given) | -17.7 |
| Cc1nc(CN(C)C2CCN(CC3CCC3)C2)no1 (stereo not given) | 18.2 |
| CC(=O)N1CCC(NS(=O)(=O)c2cccnc2)CC1 | 69.3 |
| Cc1ccccc1SC1CCN(C(=O)C2CNC(=O)N2)CC1 (stereo not given) | 12.8 |
| Cc1cccc(CN2C[C@@H]3CN(C(=O)c4ccsc4)C[C@@H]3C2=O)n1 | 23.6 |
| Cc1[nH]c(=O)[nH]c(=O)c1CN1CCCC(CCc2ccc(F)c(F)c2)C1 (stereo not given) | 4.48 |
| Cn1nccc1C1CCN(Cc2cnn(-c3ccccc3)n2)CC1 | 81.2 |
| Nc1nc(CN2CCCCC2Cn2cncn2)nc2ccccc12 (stereo not given) | 32.9 |
| O=C(c1ccc(F)cc1)N1CCC2(CCCN2CC2CC2)CC1 | 26.6 |
| CC(C)Oc1ccc(C(=O)N2CCCSCC2CN(C)C)cc1 (stereo not given) | 36.6 |
| O=C(C1CC1)N1C[C@H]2CCCN(S(=O)(=O)c3ccc(Cl)s3)[C@H]2C1 | 31.3 |
| O=C(Cc1cnc(-n2cccc2)s1)NCCCO | -1.99 |
| CCn1ncc2c1C(COCC1CC1)CN(S(=O)(=O)N(C)C)C2 (stereo not given) | 35.1 |
| Cc1nc2sccn2c1C(=O)N1CCc2c(nc(N)[nH]c2=O)C1 | -31.6 |
| COc1cccc(CNCc2cccnc2)c1 | 13.7 |
| Cc1csc(CNC(=O)N(C)Cc2ccncc2)n1 | -53.6835 |

| SMILES | INHIBITION [%] |
| --- | --- |
| Cc1ncc(CN(C)C(=O)Nc2cccc(CN3CCOC3=O)c2)s1 | 52.8 |
| Cc1cnn(CC2CN(Cc3csc(C(C)C)n3)CCO2)c1 (stereo not given) | 9.64 |
| CC(=O)Nc1nc(CS(=O)(=O)Cc2ccccc2)cs1 | 55.4 |
| CN1CCC(N(CCc2ccccc2)C(=O)c2ccoc2)CC1 | 32.8 |
| Cc1ccc(OCCN(C)Cc2nccn2C)c(C)c1 | 55 |
| CCc1nnc2n1CCN(CC(O)c1ccc3c(c1)OCCO3)C2 (stereo not given) | 22.333 |
| Cc1nc(C2CCCNC2)cc(N(C)CCc2ccccc2)n1 (stereo not given) | -16.5 |
| COc1cc(N2C[C@@H]3COC[C@]3(COc3ccc(C#N)cn3)C2)ncn1 | 71.1 |
| NC(=O)COc1ccc(C(=O)N2CCCC(n3ccnc3)C2)cc1 (stereo not given) | -19.4 |
| Cn1nc(CNC(=O)C2CC2)cc1C1CC1 | -62.4 |
| CC(C)c1ccc(OCCC(=O)N2CCCC(C(N)=O)C2)cc1 (stereo not given) | 4.18 |
| Cc1nc2cc(-c3nccn3C)nn2c(N2CCC(O)CC2)c1C | 12.3 |
| CO[C@H]1C[C@@H](O)C12CCN(C(=O)CCCOc1ccccc1)CC2 | 72.3 |
| CCC(NC(=O)c1cc(CC(C)C)nn1C)c1ccnn1C (stereo not given) | -18.2 |
| CCN1CC2(CC1=O)CN(Cc1cnn(C)c1)CCN(C(=O)C(C)C)C2 (stereo not given) | 9.54 |
| CCc1ncc(C(=O)NCCN(C)S(C)(=O)=O)cn1 | 43.2 |
| CCc1ccc(-n2nnc(C(=O)O)c2-c2ccncc2)cc1 | 6 |
| O=C(NCCN1CCCC1)C1(c2ccc(Cl)cc2)CCOCC1 | 33.85 |
| CC(O)(CNC(=O)c1cccnc1-n1cccn1)c1cccs1 (stereo not given) | 35.4 |
| Cc1cnn(C2CN(CC(=O)NCCc3ccccc3)C2)c1 | 27.4 |
| COc1ccc(C(C)N2CCC(CNC(C)=O)CC2)cc1Cl (stereo not given) | 70.3 |
| CN(C)C(=O)C1OC2(CCN(C(=O)N(C)C)CC2)c2ccccc21 (stereo not given) | 14.1 |
